The text below walks through data of paper PMC4242493, “Sequence specificity incompletely defines the genome-wide occupancy of Myc”.

The full ranking holds about 33,000 sequences; the median of “normalized occupancy” is about 0.075, and the highest 2% start at about 0.095. The sample as a whole holds a higher share of the highest values than the screen did.

In this experiment the target is MaxL homodimer (Homo sapiens, UniProt P61244 1-160). Description: universal protein-binding microarray (PBM); PBS-based mixture, 10 nM His-tagged protein dimer, 2% milk, 200 ng/uL BSA, 50 ng/uL salmon testes DNA, 0.02% TX-100; detection with Alexa 488 anti-His antibody;; high values mean tight binding. Particulars: protein: recombinant; tags: C-terminal His-tag (pET21a); chain copies: 2; dsDNA, one strand shown. The gist of the method: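 Each 8-mer received a fluorescence intensity from GenePix 4400A scans of Agilent 4 x 44 K 'all 10-mer' universal arrays. Those arrays had been incubated with His-tagged protein dimer at 10 nM, and the bound protein was marked with a fluorophore-conjugated anti-His antibody at 10 ng/μL. Binding occupancy is the intensity scaled to that of the highest-ranked sequence word.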
MaxL homodimer, sequence (P61244 whole entry): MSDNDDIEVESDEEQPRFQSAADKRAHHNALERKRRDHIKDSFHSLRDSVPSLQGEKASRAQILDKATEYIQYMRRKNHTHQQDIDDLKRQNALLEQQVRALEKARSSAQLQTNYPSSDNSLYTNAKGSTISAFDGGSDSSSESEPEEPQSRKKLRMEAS
Regarding ACGCACTA, the binding signal is 0.0766 normalized occupancy.

Consider GACCTTAC, for which the binding signal was 0.0765 normalized occupancy.

Regarding GTGCATGA, the binding signal was determined as 0.0961 normalized occupancy.

As for CCATGGTA, the binding signal was 0.0851 normalized occupancy.

Consider ATAGCGAA, for which the binding signal is 0.0727 normalized occupancy.

As for CTCATGGA, the binding signal amounted to 0.0927 normalized occupancy.

As for ACGTTGAC, the binding signal is 0.0793 normalized occupancy.

Take GGTGGGAC: the binding signal was determined as 0.0719 normalized occupancy.

With GGAGAACA, the binding signal was found to be 0.0748 normalized occupancy.

On to CCCCACGC, for which the binding signal stood at 0.0979 normalized occupancy.

For the sequence ACGCATGC, the binding signal turned out to be 0.124 normalized occupancy.

AACGTGGA: the binding signal is 0.115 normalized occupancy.

In the case of AACGTTTC, the binding signal turned out to be 0.0739 normalized occupancy.

Take ACCCACGT: the binding signal was 0.0984 normalized occupancy.

With GTTCTAGA, the binding signal turned out to be 0.0745 normalized occupancy.

On to ACGTGGAG, for which the binding signal stood at 0.0976 normalized occupancy.

As to ATCTAGTG, the binding signal worked out at 0.078 normalized occupancy.

In the case of CTGTGTGC, the binding signal worked out at 0.0783 normalized occupancy.

Consider CACGCTGG, for which the binding signal was 0.113 normalized occupancy.

As to AACGTTGC, the binding signal turned out to be 0.0766 normalized occupancy.

For ACTCACTC, the binding signal was found to be 0.0763 normalized occupancy.

For the sequence CTGTCGTA, the binding signal stood at 0.0747 normalized occupancy.

With TAAAGGAA, the binding signal turned out to be 0.0741 normalized occupancy.

On to AAATGTAA, for which the binding signal was 0.0834 normalized occupancy.

Regarding CGTGCACG, the binding signal came to 0.123 normalized occupancy.

As for CTCAGTAC, the binding signal was found to be 0.0743 normalized occupancy.

For the sequence AGGCGTGG, the binding signal worked out at 0.098 normalized occupancy.

Take CTCGTGTC: the binding signal was found to be 0.0959 normalized occupancy.

In the case of AATGTGCC, the binding signal was determined as 0.0816 normalized occupancy.

As to ACTCATAC, the binding signal stood at 0.074 normalized occupancy.

On to ACAGCTAT, for which the binding signal amounted to 0.0762 normalized occupancy.

Take ACATATGG: the binding signal worked out at 0.0977 normalized occupancy.

As for CGCAAGAG, the binding signal was 0.0757 normalized occupancy.

Turning to CGCCACAA, the binding signal amounted to 0.076 normalized occupancy.

In the case of ACTCGACT, the binding signal came to 0.0722 normalized occupancy.

As to CCGTGCAC, the binding signal was 0.0816 normalized occupancy.

Take GACGTGTA: the binding signal was 0.0816 normalized occupancy.

As to CAAATGTA, the binding signal was 0.0834 normalized occupancy.

On to ACGTGAAC, for which the binding signal was 0.0842 normalized occupancy.

GCCCACGC: the binding signal came out at 0.0978 normalized occupancy.

As for AATCACGG, the binding signal worked out at 0.0727 normalized occupancy.

Regarding TGAATCCA, the binding signal amounted to 0.0757 normalized occupancy.

Turning to AACGTGAT, the binding signal is 0.11 normalized occupancy.

For CAGCGTGG, the binding signal amounted to 0.129 normalized occupancy.

Consider AGGCATAG, for which the binding signal worked out at 0.0784 normalized occupancy.

On to CTCAACAA, for which the binding signal amounted to 0.0728 normalized occupancy.

For ATTTTAAC, the binding signal amounted to 0.0737 normalized occupancy.

With GCATACCA, the binding signal came to 0.0835 normalized occupancy.

As to ATGTGATC, the binding signal worked out at 0.0964 normalized occupancy.

For the sequence ATGTGAAG, the binding signal turned out to be 0.0891 normalized occupancy.

GTATATCA: the binding signal amounted to 0.0787 normalized occupancy.

Turning to CGATTTCA, the binding signal worked out at 0.072 normalized occupancy.

As for CCATGACC, the binding signal turned out to be 0.0831 normalized occupancy.

Take CACTTCGC: the binding signal came out at 0.0739 normalized occupancy.

With GCGTGTGA, the binding signal is 0.0941 normalized occupancy.

As for GCTCCTAA, the binding signal came out at 0.0767 normalized occupancy.

Consider CTGTTATC, for which the binding signal was determined as 0.078 normalized occupancy.

For CAGGCATG, the binding signal was 0.0964 normalized occupancy.

As to AGGTAACC, the binding signal stood at 0.0749 normalized occupancy.

Take AGATAATC: the binding signal came out at 0.0755 normalized occupancy.

For the sequence TGCATGCA, the binding signal came out at 0.1 normalized occupancy.

AGGTCACG: the binding signal is 0.082 normalized occupancy.

Take ATAGCGCC: the binding signal was determined as 0.0747 normalized occupancy.

On to GGGACCAC, for which the binding signal was 0.078 normalized occupancy.

As for AATGTGTG, the binding signal was found to be 0.0963 normalized occupancy.

In the case of AGTACACA, the binding signal was 0.0858 normalized occupancy.

For CGTGTGAC, the binding signal was 0.0871 normalized occupancy.

Take ACACACGT: the binding signal was determined as 0.0986 normalized occupancy.

GGGTGGTA: the binding signal was 0.0821 normalized occupancy.

Turning to CGTCGAAC, the binding signal came out at 0.0719 normalized occupancy.

Consider AGAACGTG, for which the binding signal stood at 0.1 normalized occupancy.

With ATGCGCGA, the binding signal worked out at 0.0781 normalized occupancy.

As for GAGACCCA, the binding signal was 0.0745 normalized occupancy.

As to CCCCTTTC, the binding signal amounted to 0.0738 normalized occupancy.

On to CACGTCGC, for which the binding signal came out at 0.0825 normalized occupancy.

Consider CATACATA, for which the binding signal was determined as 0.0846 normalized occupancy.

Turning to GGCATACA, the binding signal was determined as 0.0776 normalized occupancy.

CTCATGCA: the binding signal came to 0.0963 normalized occupancy.

As for AATGGGGG, the binding signal was determined as 0.0803 normalized occupancy.

For the sequence ACGAAAAG, the binding signal stood at 0.0718 normalized occupancy.

As to CCTGCACG, the binding signal was found to be 0.0845 normalized occupancy.

On to AGATGCCA, for which the binding signal was found to be 0.0772 normalized occupancy.

In the case of ACGTTCCC, the binding signal was found to be 0.0819 normalized occupancy.

Regarding AGCCCAAA, the binding signal was 0.0722 normalized occupancy.

For AAGGTGAC, the binding signal was 0.0729 normalized occupancy.

For CCCCTAAC, the binding signal was found to be 0.0774 normalized occupancy.

In the case of ACCATGCT, the binding signal is 0.123 normalized occupancy.

As for AACATGTC, the binding signal came out at 0.087 normalized occupancy.

Turning to AGTAGTGG, the binding signal came out at 0.0787 normalized occupancy.
